# Experimental data published in PubChem BioAssay (NCATS).
# Records with an inconclusive call do not appear. Where a call stands in place of a potency, no number is given. Activity calls are given as the source filed them. Calls follow the shape of the dose curve; as a rule, active = well fitted inhibition curve with a large enough effect; inconclusive = small, poorly fitted or top-dose-only effect; inactive = no such curve, though single readings can be large or run the other way.
# Test: HTS Assay for Allosteric Antagonists of the Human D2 Dopamine Receptor: Hit Validation in HTRF (AID 624455);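 also: stable D1 dopamine receptor cell line scored for blocking the D1 response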
# Conditions: Cells stably expressing D1 dopamine receptor, inhibition mode; series mostly up to 46.1 µM
# Outline: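 First, antagonism was screened by calcium flux in a force-coupled, inducible Hek293 Trex D2 line challenged with EC80 dopamine. Hits then went into an HTRF assay in cells stably expressing D1, testing inhibition of the D1 response.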
row,Structure (SMILES),Potency
1,Cc1ccc(O)c(N=Nc2ccccc2)n1,inactive
2,CC(=O)SCC[N+](C)(C)C,inactive
3,COc1cc2nc(N3CCN(C(=O)OCc4ccccc4)C(C(=O)NC(C)(C)C)C3)nc(N)c2cc1OC (stereo not given),inactive
4,CC1(C)CCC=[N+]1[O-],inactive
5,CO/S(=N\S(=O)(=O)c1ccc(Cl)cc1)c1ccc([N+](=O)[O-])cc1 (stereo not given),inactive
6,O=P(O)(O)C(Cl)(Cl)P(=O)(O)O,inactive
7,COc1cc(C(O)CO)ccc1OS(=O)(=O)O (stereo not given),inactive
8,CC(C)Cc1ccc([C@H](C)C(=O)O)cc1,inactive
9,Cc1nc2sccn2c(=O)c1CCN1CCC(=C(c2ccccc2)c2ccc(F)cc2)CC1,inactive
10,O=c1[nH]c2cc(Cl)c(Cl)cc2[nH]c1=O,inactive
11,CC1CN(S(=O)(=O)c2cccc3cnccc23)CCN1 (stereo not given),inactive
12,C[C@@H](NC(=O)/C(C#N)=C/c1ccc(O)c(O)c1)c1ccccc1,inactive
13,CCCN(CC1CC1)c1nc(C)nc(Nc2c(Cl)cc(Cl)cc2Cl)c1Cl,inactive
14,Cc1cc(NC2CCCCC2)nc(-n2nc(C)cc2C)n1,inactive
15,NCCSSCCN,inactive
16,CC(C)(C=O)Cc1cc(C(C)(C)C)c(O)c(C(C)(C)C)c1,inactive
17,CCc1c(C(=O)NCCc2ccc(N3CCCCC3)cc2)[nH]c2ccc(Cl)cc12,inactive
18,CN=c1nc(-c2ccccc2)n(-c2ccccc2)s1,inactive
19,C=CC(C)=C[C@@]1(C)SC(=O)C(C)=C1O,inactive
20,OC[C@H]1O[C@@H](n2cnc3c(NC4CCCCC4)ncnc32)[C@H](O)[C@@H]1O,inactive
21,O=C1NC(=O)/C(=C/c2ccc3nccnc3c2)S1,inactive
22,NCCCCC(=O)O,inactive
23,O=C(O)c1cc([N+](=O)[O-])ccc1NCCCc1ccccc1,inactive
24,Nc1ncnc2c1ncn2[C@@H]1O[C@H](COP(=O)(O)CP(=O)(O)OP(=O)(O)O)[C@@H](O)[C@H]1O,inactive
25,CCCCC#Cc1nc(NC)c2ncn([C@@H]3O[C@H](CO)[C@@H](O)[C@H]3O)c2n1,inactive
